Screening data (PubChem)
Shown are actives, neighbours in structure and some others; about 2.5% of the full set was active somewhere.
MRP reversal – reversal of MRP1-mediated doxorubicin resistance, primary screen, H69AR cells, doxorubicin co-treatment; H69AR cells + 2 uM doxorubicin, CellTiter-Glo, 72 h; differential viability (reversal), % at 10 µM; actives 0.04% (n = 85,000);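 active = viability drop by adding the cancer drug above about 55%, with treated viability meeting a 40% cutoff, limit read from the data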;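 note: viability without doxorubicin minus viability with 2 µM doxorubicin for each compound; larger differential means the compound sensitizes cells more to doxorubicin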
sEH inh – soluble epoxide hydrolase inhibitors, primary screen, biochemical, human sEH | recombinant human sEH enzymatic activity assay | inhibition, % at 2 µM | actives 0.34% (n = 91,000); in the data active = inhibition above about 80%
Target sequence (P34913 whole entry, looked up): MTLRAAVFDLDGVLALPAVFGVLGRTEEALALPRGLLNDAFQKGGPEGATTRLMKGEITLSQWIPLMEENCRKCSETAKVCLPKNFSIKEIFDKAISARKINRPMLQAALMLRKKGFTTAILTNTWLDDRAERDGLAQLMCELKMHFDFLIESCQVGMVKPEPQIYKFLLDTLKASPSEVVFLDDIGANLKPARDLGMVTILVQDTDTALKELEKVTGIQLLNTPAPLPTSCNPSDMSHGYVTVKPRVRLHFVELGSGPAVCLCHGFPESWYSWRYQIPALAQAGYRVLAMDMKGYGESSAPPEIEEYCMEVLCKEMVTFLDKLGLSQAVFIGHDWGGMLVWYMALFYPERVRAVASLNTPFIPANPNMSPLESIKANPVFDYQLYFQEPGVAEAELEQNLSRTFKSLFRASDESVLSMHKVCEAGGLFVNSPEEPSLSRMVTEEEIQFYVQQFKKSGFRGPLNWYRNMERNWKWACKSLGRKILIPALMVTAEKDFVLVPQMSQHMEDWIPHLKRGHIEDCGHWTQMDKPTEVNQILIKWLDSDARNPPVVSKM
SDO1 yeast rescue – growth rescue of sdo1-depleted yeast, primary screen, S. cerevisiae, bone marrow failure model. S. cerevisiae sdo1-depleted JHY4D growth rescue, OD600 30 h; stronger effect = higher value; pdr5 snq2 efflux-pump mutant strain. z-score at 10 µM. actives 0.21% (n = 140,000). AID 817, 2007;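 active = z-score above 3 at both the 24 hr and the 30 hr optical density reads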;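 note: z-score against mean and SD of all compound wells on the same plate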
sEH activator – soluble epoxide hydrolase activators, primary screen, biochemical, human sEH. activation, % at 2 µM. AID 717, 2007. purified human sEH enzymatic activity, activator screen. actives 0.04% (n = 91,000); in the data active = activation above about 37%
Measles CPE – compounds protecting cells from measles virus cytopathic effect, primary screen, measles RdRp inhibitor project, single point, MLSMR library, absorbance | protection (pct of control), % at 4 µM | AID 841, 2007 | actives 1.5% (n = 140,000) | Measles virus-infected cells, CPE protection; in the data active = protection mostly above about 24%, no sharp cut-off; inactive = mostly below about 26%
MRP1 act – H69AR viability gain despite doxorubicin, primary screen, MRP-1 activator project, H69AR cells, CellTiter-Glo. actives 0.61% (n = 140,000). AID 799, 2007. viability increase, % at 10 µM. viability rescue;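 active = viability gain under doxorubicin at or above a set limit, the compound median plus 3 SD, cut at about 4.7% in these data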;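 note: MRP-1 overexpressing cells given doxorubicin 25 µM after compound pretreatment; 18-22 h compound pretreatment then 72 h with doxorubicin before readout; 0% = doxorubicin-only wells and 100% = vehicle-treated cells without doxorubicin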
sdo1 rescue conf – SDO1-depleted yeast growth rescue, concentration-response, diseases of bone marrow failure, JHY4D, OD600; shares compounds with SDO1 yeast rescue; S. cerevisiae JHY4D (SDO1-depleted) growth rescue, 30 h; stronger effect = higher value; efflux-deficient strain, SNQ2 and PDR5 mutated; OD recovery (no concentration beside the values); actives 44% (n = 440); AID 949, 2007;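 active = yeast growth recovered at 30 hours, either rising with dose fitted slope above 0.001 or with average optical density gain above 0.07, some results past the limit were not filed as active; inactive = growth falling with dose or no effect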;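 note: gain in OD600 from 0 h to 30 h averaged across all seven doses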
An asterisk follows results filed as active; x = no result shown.

SMILES	MRP reversal	sEH inh	SDO1 yeast rescue	sEH activator	Measles CPE	MRP1 act	sdo1 rescue conf
CC(C)CCn1nnnc1C(c1ccc(F)cc1)N1CCC(C(N)=O)CC1 (stereo not given)	9	x	3.5*	x	29	-3	0.062
C=CCn1c(SCc2c(C)noc2C)nc2sc3c(c2c1=O)CCCC3	-30	6	-0.8	-6	1	-2	x
O=C(CSc1ncnc2c1oc1ccccc12)Nc1ccccc1F	7	-8	0.18	10	6	-1	0.056
Cc1ccc(-n2c(C)cc(C(=O)COc3c(CO)cc(F)cc3CO)c2C)cc1C	x	x	0	x	8	-3	x
Cc1ccnc(NC(=O)c2sc3ccccc3c2Cl)c1	x	x	3.9*	x	6	-2	0.13*
CCCCCCC1CC(CCc2nc(=S)[nH][nH]2)C(=O)O1 (stereo not given)	x	x	0.21	x	11	-3	x
c1ccc(Oc2cc(-n3cncn3)ncn2)cc1	x	x	0.02	x	20	-1	x
CCCn1nnc(NC(=O)c2sc3ccccc3c2Cl)n1	-3	18	0.53	-18	4	-3	x
Cc1ccc2cc(C)c3nnc(SCC(=O)c4cccs4)n3c2c1C	x	x	-0.44	x	7	-3	x
CCOc1cccc(C(=O)Nc2ccccc2N2CCN(C(=O)C(C)C)CC2)c1	3	-7	0.06	9	5	-5	x
COc1ccc(OC)c(NC(=S)NCCN2CCOCC2)c1	x	x	3.9*	x	4	-2	0.037
COc1ccc(-n2nnnc2-c2cccc(OC)c2)cc1	-20	-13	-0.86	14	6	-3	x
O=C(CCCn1c(=O)[nH]c2cc(Cl)ccc2c1=O)NCCCN1CCCC1	12	11	1.4	-9	13	-1	x
CCOc1ccc(-c2nc(CSCC(=O)NCCN3CCOCC3)c(C)o2)cc1	x	x	2.4	x	7	-2	0.043
CC(C)C1(C(C)C)OC(=O)c2ccccc21	x	x	3*	x	7	-1	0.068
N#Cc1ccc(N/N=C/c2cn(-c3ccccc3)nc2-c2ccccc2)c([N+](=O)[O-])c1	x	x	0.62	x	2	-5	0.026
Cc1cc(C)c2[nH]c(=O)c(CN(CC3CCCO3)S(=O)(=O)c3ccc4c(c3)OCCO4)cc2c1 (stereo not given)	-4	0	-1.2	0	10	1	x
CCNc1nc(NC(C)C)nc(OCC)n1	5	7	0.87	-9	22	-1	x
CCCc1nnc(NC(=O)C(CC)OC(=O)c2cc(C)nc3ccccc23)s1 (stereo not given)	x	-3	12*	4	29	-2	0.039
COc1ccccc1-c1cc(C(=O)NCCN2CCOCC2)no1	x	3	1.5	-2	5	1	0.042
Cc1cccc(NC(=O)COC(=O)CNC(=O)C2CCCCC2)c1	17	5	5.7*	-6	2	2	0.067
Cc1ccc(C(=O)NCCCN2CCOCC2)o1	-2	-1	2.3	1	20	0	0.046
Cc1ccc2nc(C(F)OC(F)(F)F)[nH]c2c1 (stereo not given)	8	-6	12*	8	3	-3	0.041
CCc1cccc2c(SCC(=O)NCC3CCCO3)nc(-c3ccc(F)cc3)nc12 (stereo not given)	x	-6	0.88	8	0	-2	0.042
CC(C)COC(=O)c1cc(-c2ccc(/C=N/n3cnnc3)o2)ccc1Cl	9	6	4*	-3	4	-2	0.12*
SMILES	MRP reversal	sEH inh	SDO1 yeast rescue	sEH activator	Measles CPE	MRP1 act	sdo1 rescue conf
COc1ccc(S(=O)(=O)N2CCCC(C(=O)O)C2)cc1 (stereo not given)	12	-6	2.1	4	6	-1	0.046
Cc1ccc(-c2cc(C(F)F)n3ncc(C(=O)Nc4ccc(S(=O)(=O)Nc5ccccc5C)cc4)c3n2)cc1	x	-8	-0.22	8	4	-7	x
O=c1oc2ccccc2c2nccnc12	33	3	5.4*	-5	7	-3	0.043
CCS(=O)(=O)Nc1ccc(-c2nnc(SCC(=O)c3ccc(NC(C)=O)c(OC)c3)o2)cc1	24	7	2.7	-8	4	-4	0.061
COc1cc(/C=C/C(=O)c2ccc(NS(=O)(=O)c3ccc(C)cc3)cc2)cc(OC)c1O	x	x	11*	x	4	-6	0.055
CC(=O)N(c1c(C)n(C)n(-c2ccccc2)c1=O)C1(C(=O)NC2CCCC2)CCCCC1	6	x	11*	x	1	-1	0.064*
Cc1ccc(/C(=N\O)c2oc3c(C)c4oc(=O)cc(C)c4cc3c2C)cc1	-5	8	-0.89	-3	4	-7	x
CC(CNC(=O)C(=O)NC(C)CCc1ccccc1)Cc1ccccc1 (stereo not given)	x	2	-0.99	0	11	-4	x
Cc1[nH]n(-c2ncc(-c3ccccc3)s2)c(=O)c1C(c1ccc(Cl)cc1)C(C#N)C#N (stereo not given)	x	x	-0.89	x	16	0	x
Cc1ccc(S(=O)(=O)NCc2ccncc2)cc1	-11	9	0.08	-8	11	1	x
COc1cccc(C(=O)Nc2ccc(NC(=O)C3CC3)cn2)c1	-2	-8	2.4	8	10	-2	0.084*
COc1ccc2nc3ccccc3nc2c1NC(=O)c1ccc(Cl)cc1Cl	x	x	1.6	x	3	-1	0.096
Cc1ccc2cc(C#N)c(SCC(=O)Nc3ccc4sc(C)nc4c3)nc2c1	x	26	2.2	-26	4	-3	0.1*
O=C(Nc1ccccc1)N1CCCC(c2nc(-c3cccs3)no2)C1 (stereo not given)	17	x	-0.22	x	19	-2	x
COc1cc(/C=C/C(=O)c2ccc(NS(=O)(=O)c3ccc(C)cc3)cc2)ccc1OC(F)F	x	x	-0.16	x	5	-5	x
Cc1nnc(NC(=O)CN2C(=O)c3ccccc3S2(=O)=O)s1	-8	0	-0.41	0	4	-1	x
C/C(=N/NC(=O)c1ccc(C)s1)c1cccc(NC(=O)COc2ccc(Cl)cc2Cl)c1	x	-7	1.6	7	18	-1	0.063
CN(C)CCNC(=O)c1coc(=O)c(Br)c1	-21	x	13*	x	3	-2	0.053
CC(C)c1ccc(C2NC(=S)NC3=C2C(=O)CC(C)(C)C3)cc1 (stereo not given)	x	x	-0.51	x	5	4	x
CC(C)(C)c1ccc(OCCC(=O)Nc2cccc(S(=O)(=O)N3CCCCC3)c2)cc1	x	x	0.03	x	3	-3	x
Cc1cccc(C)c1NC(=O)CSc1nnc(CCCCCNC(=O)OC(C)(C)C)o1	0	-6	-0.19	6	18	1	x
Cc1sc(N/N=C/c2ccco2)nc1-c1ccccc1	x	x	-0.2	x	18	-2	x
O=C(Nc1ccc(S(=O)(=O)N2CCCCCC2)cc1)c1ccco1	3	22	1.4	-22	11	-4	0.07
Cc1ccc(S(=O)(=O)N2CC=C(c3ccc(F)cc3)CC2)cc1	x	x	7.1*	x	6	-3	0.03
